From PubChem
Most compounds without a hit are left out; they make up all but 2.8% or so of the library.
KDM5B inhibitor = KDM5B demethylase inhibition; AID 1347165; Potency, µM (series often up to 57.7 µM), actives largely listed as inhibitors; 220,000 compounds, 2.6% hits; KDM5B demethylase, FDH-coupled NADH fluorescence (FDH is formaldehyde dehydrogenase); Q9UGL1; further: nearly all actives have a fitted effect of over 70% in size
Target sequence (Q9UGL1 whole entry, looked up): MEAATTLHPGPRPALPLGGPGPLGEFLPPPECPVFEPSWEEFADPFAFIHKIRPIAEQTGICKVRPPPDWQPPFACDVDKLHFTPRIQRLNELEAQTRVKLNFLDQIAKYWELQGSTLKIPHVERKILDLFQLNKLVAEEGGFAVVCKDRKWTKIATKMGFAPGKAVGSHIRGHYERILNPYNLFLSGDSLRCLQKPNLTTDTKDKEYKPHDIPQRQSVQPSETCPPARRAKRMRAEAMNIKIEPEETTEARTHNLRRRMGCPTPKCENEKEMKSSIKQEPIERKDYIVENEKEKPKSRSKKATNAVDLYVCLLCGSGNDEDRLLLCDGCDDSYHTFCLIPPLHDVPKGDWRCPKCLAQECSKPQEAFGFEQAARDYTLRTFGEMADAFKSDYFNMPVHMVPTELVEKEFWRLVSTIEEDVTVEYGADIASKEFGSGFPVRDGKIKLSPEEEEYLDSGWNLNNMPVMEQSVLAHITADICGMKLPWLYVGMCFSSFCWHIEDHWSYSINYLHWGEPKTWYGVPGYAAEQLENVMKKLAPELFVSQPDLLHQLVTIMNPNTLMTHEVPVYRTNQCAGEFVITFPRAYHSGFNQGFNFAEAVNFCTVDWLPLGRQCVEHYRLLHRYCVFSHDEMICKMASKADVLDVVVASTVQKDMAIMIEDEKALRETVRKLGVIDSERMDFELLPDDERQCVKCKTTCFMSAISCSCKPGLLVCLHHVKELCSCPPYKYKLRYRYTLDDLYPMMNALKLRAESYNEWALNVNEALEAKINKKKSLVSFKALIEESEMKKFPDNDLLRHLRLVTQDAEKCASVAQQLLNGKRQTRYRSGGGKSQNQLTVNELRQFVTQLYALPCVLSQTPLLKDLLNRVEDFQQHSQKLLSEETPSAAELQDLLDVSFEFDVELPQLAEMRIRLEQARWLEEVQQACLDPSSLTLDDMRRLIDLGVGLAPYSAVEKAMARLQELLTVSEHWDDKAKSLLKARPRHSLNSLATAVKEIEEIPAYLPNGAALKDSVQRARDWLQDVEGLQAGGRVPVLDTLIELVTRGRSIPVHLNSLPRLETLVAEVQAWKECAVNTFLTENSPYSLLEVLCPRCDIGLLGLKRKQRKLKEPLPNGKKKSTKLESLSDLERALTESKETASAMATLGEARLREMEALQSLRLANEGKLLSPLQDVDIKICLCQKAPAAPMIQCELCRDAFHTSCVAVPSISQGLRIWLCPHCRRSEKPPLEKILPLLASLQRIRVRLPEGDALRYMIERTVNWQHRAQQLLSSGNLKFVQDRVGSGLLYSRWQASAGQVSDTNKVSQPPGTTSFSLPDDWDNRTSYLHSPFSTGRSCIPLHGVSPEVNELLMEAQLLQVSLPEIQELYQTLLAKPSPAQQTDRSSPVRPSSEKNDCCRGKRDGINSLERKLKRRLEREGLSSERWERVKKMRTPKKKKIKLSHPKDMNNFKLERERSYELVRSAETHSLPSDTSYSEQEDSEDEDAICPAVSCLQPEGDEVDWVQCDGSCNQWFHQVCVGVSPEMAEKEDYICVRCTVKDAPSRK
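Inhibition is measured as reduced NADH fluorescence generation from FDH coupling to formaldehyde release. Truncated KDM5BΔAP at 200 nM final acts on H3K4me3 peptide (12.5 µM in substrate mix) in pH 7.5 HEPES buffer with Tween-20, 30 min, room temperature.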
IP6K1 inhibitor = blocks human inositol hexakisphosphate kinase 1. Q92551. IP6K1 kinase, ADP-Glo luminescence, 2 h; hits give low values. activity change, % (series mostly up to about 58 µM). 140,000 compounds, 0.81% hits; in the data active means activity change below about -25%
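ADP-Glo luminescence measures ADP made by human IP6K1 during a 2 h RT reaction with ATP/IP6 (mix at 1.3 mM/130 uM); top library doses 57.5 and 19.1 uM final.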
IP6K1 inh cnf = confirmation of human IP6K1 inhibitors. shares compounds with IP6K1 inhibitor. recombinant IP6K1 kinase, ADP-Glo luminescence, 2 h. Potency, µM (top dose mostly 49 µM), usual class: inhibitors. 1,200 compounds, 13% hits. AID 1645852; further: nearly all actives have a fitted effect of over 65% in size
Large screens that a line does not name were inactive (follow-up assays come after a bar, where shown). Unless noted, the call rests on the fitted dose curve; in most records, active means well fitted inhibition curve with a large enough effect; inconclusive means small, poorly fitted or top-dose-only effect; inactive means no such curve, though single readings can be large or run the other way.

COc1cccc(CN2CCc3nn(C)c(=O)n3CC2)c1OC	none
COc1ccc(C2Cn3nnc(-c4noc(-c5ccccc5OC)n4)c3CO2)cc1 (configuration not stated)	KDM5B inhibitor inconclusive
Cc1c(Cl)cccc1-n1ncc(C(=O)Nc2ccc(Br)cc2F)c1C1CCNCC1	KDM5B inhibitor inconclusive, IP6K1 inhibitor -26 | IP6K1 inh cnf inconclusive
COc1ccc(C(=O)Nc2nc3c(s2)C[C@@H]2[C@](C)(CO)[C@H](O)CC[C@@]2(C)[C@@H]3CC(=O)N2CCOCC2)cc1	KDM5B inhibitor inconclusive
O=C(NCc1nc(-c2cccc(F)c2)c(-c2ccccn2)[nH]1)[C@@H]1C[C@@H](O)CN1	IP6K1 inhibitor -30 | IP6K1 inh cnf inactive
NC(=O)Cc1c[nH]c2ncc(-c3cccc(C(F)(F)F)c3)cc12	KDM5B inhibitor inconclusive, IP6K1 inhibitor -32 | IP6K1 inh cnf inconclusive
Cn1ncc2c(C(=O)NCc3cccs3)cc(-c3cccnc3)nc21	none (no result: KDM5B inhibitor)
Oc1ccc(Nc2nc(-c3ccc(Cl)cc3)cs2)cc1	IP6K1 inhibitor -32 (no result: KDM5B inhibitor) | IP6K1 inh cnf inconclusive
CC#C[C@@H](CC(=O)O)c1ccc(OCc2cccc(-c3ccc(C(F)(F)F)cc3)c2)cc1	IP6K1 inhibitor -28 (no result: KDM5B inhibitor) | IP6K1 inh cnf inconclusive
CCOc1ccc(C2CC(=O)NC(NC(=O)c3ccc(C)cc3)=N2)cc1 (configuration not stated)	none
Cc1sc(NC(=O)CC(C)(C)C)c(C#N)c1C	none (no result: IP6K1 inhibitor)
Cc1nn(C(C)C)c(C)c1N	none (no result: IP6K1 inhibitor)
O=C(Nc1ccccc1)N1CCC(c2nnc3n2CCNC3)CC1	KDM5B inhibitor inconclusive
O=[S+]1([O-])c2cnccc2O[C@@H](COCc2ccccc2)CN1Cc1cccc(F)c1	none (no result: KDM5B inhibitor)
Cc1ccc(C)c(-c2cc(C(=O)O)c3ccccc3n2)c1	none (no result: IP6K1 inhibitor)
COc1ncccc1-c1cc(C(=O)NCc2c(C)cc(C)[nH]c2=O)c2c(c1)N(C)CCO2	KDM5B inhibitor 35µM
Nc1ccc(N=Nc2ccccc2)c(N)n1	IP6K1 inhibitor -37 (no result: KDM5B inhibitor) | IP6K1 inh cnf inconclusive
Cc1nc(CC2CCN(C(=O)c3cc4c(s3)CCC(C)C4)CC2)no1 (configuration not stated)	none
CCc1nc2c(c(-c3ccc(Cl)cc3)n1)CCN(Cc1ccc(OC)cc1)CC2	none
NC(=O)Cc1c[nH]c2ncc(-c3ccccc3F)cc12	KDM5B inhibitor 35µM, IP6K1 inhibitor -38 | IP6K1 inh cnf inconclusive
CNC[C@H](O)c1ccc(O)c(O)c1	none (no result: KDM5B inhibitor)
CN(Cc1cnn(C)c1)C(=O)C1C2C(=O)N(Cc3ccc(F)cc3)C[C@@]23C=C[C@@H]1O3 (some centres not stated)	IP6K1 inhibitor -42 | IP6K1 inh cnf inactive
CNC(=O)COC1CN(C(=O)c2ccc(C)cc2)CCC(=O)N(C)c2ccccc21 (configuration not stated)	none (no result: KDM5B inhibitor)
CC1(CNc2ccccc2)COc2ccc(C(=O)NCCc3cnc[nH]3)cc2N1 (configuration not stated)	KDM5B inhibitor inconclusive, IP6K1 inhibitor -40 | IP6K1 inh cnf inconclusive
O=C1C(N2CCN(Cc3ccc[nH]3)CC2)CCN1Cc1ccccn1 (configuration not stated)	KDM5B inhibitor inconclusive | IP6K1 inh cnf inactive
Cc1cc2c(cc1S(=O)(=O)NCc1ccc(F)cc1)n(C)c(=O)c(=O)n2C	KDM5B inhibitor inconclusive, IP6K1 inhibitor -26 | IP6K1 inh cnf inactive
COc1cccc(N2CCN(C(=O)CCSCc3ccccc3F)CC2)c1	IP6K1 inhibitor -29 | IP6K1 inh cnf inactive
O=C(Nc1cc(F)ccc1F)c1cc2nc(-c3ccco3)cc(C(F)(F)Cl)n2n1	KDM5B inhibitor inconclusive, IP6K1 inhibitor -26 | IP6K1 inh cnf inactive
CCCOc1ccc(OC(=O)c2c(-c3ccccc3Cl)noc2C)cc1	none
COc1ccc(Cl)cc1NC(=O)CCc1ncc(-c2ccc(F)cc2F)o1	none (no result: IP6K1 inhibitor)
Cc1ccccc1C(=O)NC1CCN(c2ccc3nnc(C)n3n2)CC1	none (no result: KDM5B inhibitor)
O=C(NCc1ccc(F)cc1)c1cc(C2CC2)nc2onc(C3CCCN3)c12 (configuration not stated)	none
CCOC(=O)NC1CCCN(Cc2cccc(-c3ccc(C)c(Cl)c3)c2)C1 (configuration not stated)	none (no result: KDM5B inhibitor)
Cc1ccc(CN2CC[C@@H]3[C@H]2C(=O)NC[C@H](CCC(=O)N2CCCC2)N3C)cc1	KDM5B inhibitor inconclusive
O=C(NC1CCCC1)C1CCCN(c2nccc(Nc3ccccc3F)n2)C1 (configuration not stated)	none (no result: KDM5B inhibitor)
Nc1nc(Nc2cccc(Cl)c2)sc1C(=O)c1ccc(F)cc1	IP6K1 inhibitor -27 | IP6K1 inh cnf inactive
NC[C@H](O)c1ccc(O)c(O)c1	IP6K1 inhibitor -70 (no result: KDM5B inhibitor) | IP6K1 inh cnf inactive
Cc1ccc(S(=O)(=O)N2CCN(Cc3ccccc3Cl)CC2)cc1	KDM5B inhibitor inconclusive, IP6K1 inhibitor -56 | IP6K1 inh cnf inactive
c1ccc(CC2CCN(Cc3nnc4cc(-c5nc(-c6ccccc6)no5)ccn34)CC2)cc1	none
Cn1nc(C2CCCN2)c2c(C(=O)NCc3cccs3)cc(C3CC3)nc21 (configuration not stated)	KDM5B inhibitor inconclusive
Cn1sc(=O)n(Cc2ccccc2)c1=O	IP6K1 inhibitor -83 (no result: KDM5B inhibitor) | IP6K1 inh cnf 18µM
Cc1ccc(C(=O)NCc2nnc3c(-c4nc(C5CC5)no4)cccn23)cc1F	KDM5B inhibitor inconclusive
O=C(NCc1ccc2c(c1)OCO2)c1nc(-c2ccccc2)c2ccccn12	KDM5B inhibitor inconclusive
CCCc1ccc(S(=O)(=O)N2CCC3(CC2)[C@H](C(=O)NC)[C@@H](OC(N)=O)C(=O)N3C)cc1	none (no result: KDM5B inhibitor)
Cc1noc(C)c1-c1cc(-c2cccc(F)c2)cn2cncc12	KDM5B inhibitor inconclusive
COc1ccc(N2CCN(S(=O)(=O)c3ccc(-c4cnc(C5CC5)o4)cc3)CC2)cc1	IP6K1 inhibitor -41 | IP6K1 inh cnf inactive
O=C(Nc1ccc(F)cc1)c1cccn2nccc12	none
Cc1cc(Cl)ccc1-c1ccccc1C=O	none
CC(NC(=O)c1cc(=O)c2ccccc2o1)c1ccccc1 (configuration not stated)	none (no result: IP6K1 inhibitor)
O=C(O)c1ccc(Nc2ncc3c(n2)-c2ccc(Cl)cc2C(c2c(F)cccc2F)=NC3)cc1	IP6K1 inhibitor -49 (no result: KDM5B inhibitor) | IP6K1 inh cnf 10µM
CNC(=O)c1cc(C2CC2)nc2onc(C3CCN(C(=O)c4cccc(C(F)(F)F)c4)CC3)c12	none (no result: KDM5B inhibitor)
CN(CCOc1ccccc1)c1nc(-c2cccnc2)nc2ccccc12	none (no result: IP6K1 inhibitor)
CC(=O)N1CCC(Cc2ccc(CN(C(=O)c3cccs3)C3CC3)cc2)CC1	none (no result: KDM5B inhibitor)
CC(C)[S+](=O)([O-])N(C)Cc1cccc(N2CCN([S+](=O)([O-])c3c(Cl)cccc3Cl)CC2)c1F	none (no result: KDM5B inhibitor)
CN(C)C[C@@H]1CN(c2ccncn2)C[C@H]1NC(=O)c1c(F)cccc1F	none
Cc1ccc([S+](=O)([O-])N2CCCC(C(=O)N3CCCC(c4nc5ccncc5[nH]4)C3)C2)cc1 (configuration not stated)	none (no result: KDM5B inhibitor)
Cc1ccc(C(=O)NC2CCN(c3nccc(Nc4ccccc4F)n3)CC2)cc1	none (no result: KDM5B inhibitor)
CCc1oc2ccccc2c1C(=O)c1cc(I)c(O)c(I)c1	IP6K1 inhibitor -56 (no result: KDM5B inhibitor) | IP6K1 inh cnf 3.5µM
C[S+](=O)([O-])c1cccc(NC(=O)Cc2c[nH]c3ncc(-c4ccccc4)cc23)c1	KDM5B inhibitor 32µM, IP6K1 inhibitor -26 | IP6K1 inh cnf inconclusive
CC(C)Cn1c(=O)c(C(=O)N2CCN(C(=O)c3ccc(F)cc3)CC2)nc2cccnc21	none (no result: KDM5B inhibitor)
COc1ccc(CN2CCc3nc(C(C)C)nc(-c4ccc(Cl)cc4)c3CC2)cc1	KDM5B inhibitor inconclusive
CC(C)CNC(=O)N1CCC(CC2CC2)(NS(C)(=O)=O)CC1	none (no result: KDM5B inhibitor)
CC(=O)c1cccc(Nc2nc(-c3cccc(C)c3)nc3ccccc23)c1	KDM5B inhibitor inconclusive, IP6K1 inhibitor -39 | IP6K1 inh cnf inconclusive
